In the library only some 7.3% were active in any assay of this set; here they are far more common.
FLuc modulator = qHTS profiling assay for firefly luciferase inhibitor/activator using purifed enzyme and Km concentrations of substrates (counterscreen for miR-21 project) | purified FLuc, Km substrates, luminescence inhibition | Potency, µM (top dose mostly 57.5 µM), without a hit: at the highest dose activity change, negative = inhibition, actives largely listed as inhibitors | actives 6.9% (n = 360,000) | AID 588342, 2011;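 further: plate controls were vehicle for no effect and reference inhibitor for full effect; nearly all actives have a fitted effect of over 55% in size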
Target sequence (P08659 whole entry, looked up): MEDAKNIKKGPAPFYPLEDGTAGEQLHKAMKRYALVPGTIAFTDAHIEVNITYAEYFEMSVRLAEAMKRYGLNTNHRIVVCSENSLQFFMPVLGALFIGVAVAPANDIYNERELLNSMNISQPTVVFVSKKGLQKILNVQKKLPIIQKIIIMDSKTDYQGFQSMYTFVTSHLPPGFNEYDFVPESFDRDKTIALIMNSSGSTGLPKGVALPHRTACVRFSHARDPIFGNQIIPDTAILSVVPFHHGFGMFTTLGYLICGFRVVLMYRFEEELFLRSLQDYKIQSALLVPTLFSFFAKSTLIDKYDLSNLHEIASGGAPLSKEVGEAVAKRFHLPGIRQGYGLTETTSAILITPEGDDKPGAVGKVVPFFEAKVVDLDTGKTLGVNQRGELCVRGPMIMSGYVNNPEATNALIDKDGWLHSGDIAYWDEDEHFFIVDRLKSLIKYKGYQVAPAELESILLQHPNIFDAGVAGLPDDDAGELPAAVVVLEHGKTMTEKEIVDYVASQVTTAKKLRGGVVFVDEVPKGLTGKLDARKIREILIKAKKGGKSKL
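Biochemical qHTS of compounds, final roughly 60 µM downward over six points, against 10 nM purified firefly luciferase using Km concentrations of substrates (10 uM D-luciferin, 10 uM ATP) in Tris acetate pH 7.5 buffer; luminescence output.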
SMN2 splice enh = qHTS Assay for Enhancers of SMN2 Splice Variant Expression; HEK293 SMN2-luciferase splicing reporter, luminescence, 30-36 h; Potency, µM (series often up to 46.1 µM), for the others: at the top dose activity change, positive = activation, most hits filed as activators; actives 2.8% (n = 210,000); further: % of control where 0% means no effect; nearly all actives have a fitted effect of over 55% in size
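HEK293 cells carry an SMN2 […]–luciferase reporter in which exon 7 inclusion puts luciferase in frame. Cells were plated 10-12 h before compound addition, then incubated 30-36 h at 37C. ONE-Glo luminescence was read; sodium butyrate at 4.5 mM final served as control.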
NPC1 promoter act = qHTS Assay for NPC1 Promoter Activators; Huh7 NPC1 promoter luciferase reporter, 24 h; Potency, µM (doses to about 9.22 µM), for the others: at the top dose activation, most hits filed as activators; actives 2.4% (n = 320,000); further: % of control where 0% means no effect; nearly all actives have a fitted effect of over 60% in size
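Luminescence from an NPC1 promoter-driven luciferase reporter in stably transfected Huh7 cells was measured after 24 h compound treatment at 37 °C, followed by 10 min ambient incubation with luciferase detection reagent.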
ELG1 genotoxic = qHTS screen for small molecules that induce genotoxicity in human embryonic kidney (HEK293T) cells expressing luciferase-tagged ELG1; HEK293T ELG1-luciferase reporter, luminescence, 16 h; Potency, µM (highest dose often 46 µM), for inactives: at the highest dose activity change, positive = activation, actives largely listed as activators; actives 1.3% (n = 330,000); further: % of control where 0% means no effect; nearly all actives have a fitted effect of over 60% in size
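Genotoxic stress is detected as increased luminescence from luciferase-tagged ELG1 in HEK293T cells, measured with ONE-Glo after a 16 hr treatment at 37 °C.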
Rab9 promoter act = qHTS Assay for Rab9 Promoter Activators | Potency, µM (series often up to 9.22 µM), inactives show at the highest dose activation, negative = inhibition, most hits filed as activators | Huh7 Rab9 promoter-luciferase reporter, luminescence, 24 h | actives 2.8% (n = 320,000); further: % of control where 0% means no effect; nearly all actives have a fitted effect of over 60% in size
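Stable Rab9-luc Huh7, 1500 cells/well, 2 h settle; cmpd in DMSO, 24 h, 37 °C/5% CO2; luciferase reagent 10 min RT; luminescence.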
KinaseGlo FLuc = Counterscreen for Luciferase (Kinase-Glo TM) Inhibition; Luciferin 4-monooxygenase (Photuris pensylvanica), Q27757; Kinase-Glo luciferase, ATP luminescence, 8 min; Potency, µM (titrated, usually from 38.3 µM), without a hit: at the top dose activity change, negative = inhibition, most hits filed as inhibitors; actives 0.28% (n = 200,000); AID 1379, 2008; further: on the % scale 0 is the no-effect control and ±100 the full control effect; nearly all actives have a fitted effect of over 60% in size
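Inhibition of Kinase-Glo luciferase light generation was assessed at 10 uM ATP in pH 7.2 imidazole buffer, with luminescence measured after eight minutes at ambient temperature.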
The depositor's hits bear a star; ? = inconclusive; . = no result shown. The call rests on the fitted dose curve; in most records, active means well fitted curve in the direction sought with a large enough effect; inconclusive means small, poorly fitted or top-dose-only effect, or another doubt; inactive means no such curve, though single readings can be large; an effect the other way counts as inactive or inconclusive. Potency means the concentration at half of the fitted maximal effect.

SMILES	FLuc modulator	SMN2 splice enh	NPC1 promoter act	ELG1 genotoxic	Rab9 promoter act	KinaseGlo FLuc
CCOC(=O)c1[nH]c2cc(OC)c(OC)cc2c1NC(=O)CN1CCN(C)CC1	-0.7%	.	-4.4%	20.6µM*	-2.9%	-0.4%
O=C(NCc1ccco1)c1ccc2c(c1)N(Cc1ccccc1F)C(=O)c1ccccc1S2=O (configuration not stated)	-4.0%	6.7%	.	.	.	.
CCCCOc1ccc(N=Cc2ccc[nH]2)cc1	3.79µM*	.	1.2%	4.7%	15.8%	.
C/C=C(\C)C(=O)OC1[C@@H]2C=C3C4CC(=O)OC(c5ccoc5)[C@]4(C)CCC3[C@@](C)(C2=O)C(C(O)C(=O)OC)C1(C)C (some centres not stated)	.	-12.5%	.	.	.	1.6%
Cn1c2ccccc2c(=O)c2ccc(C#Cc3ccc(N)cc3)cc21	?	.	16.2%	4.8%	20.8%	.
C=C(C)C(=O)Nc1nnc(-c2cccs2)s1	16.9µM*	-3.0%	0.1%	8.7%	-2.1%	-3.2%
CC(=O)c1cccc(NC(=O)c2c(C)nn(-c3ccc(F)cc3)c2-n2cccc2)c1	-4.0%	.	.	.	.	.
COC(=O)c1cc2sc(C)cc2n1Cc1nc(-c2cccc(Br)c2)oc1C	-2.9%	9.6%	.	.	.	.
O=C(c1cc(-c2ccc(Br)cc2)nc2ccccc12)N1CCN(c2ccccc2O)CC1	?	.	17.3%	-1.2%	22.4%	.
O=C(Nc1nc2ccccc2[nH]1)c1ccc(Br)o1	9.53µM*	12.6µM*	?	?	?	-15.1%
CCOC(=O)Cc1csc(NC(=O)/C=C\c2ccccc2)n1	5.36µM*	4.3%	22.4%	-1.5%	8.6%	-10.0%
Cc1cccc(OCC(=O)N(Cc2ccc(C(C)(C)C)cc2)Cc2ccco2)c1	3.3%	-8.5%	.	.	.	.
Cc1ccc(-n2[nH]c(C)c(C=Nc3ccc(S(=O)(=O)Nc4nccs4)cc3)c2=O)cc1	?	16.7%	-0.9%	3.6%	-1.8%	?
Cc1ccn2cc(-c3cccc(NC(=O)c4ccccc4)c3)nc2c1	4.26µM*	?	3.3%	0.6%	21.9%	-19.2%
COCCn1c(C)cc(C(=O)COC(=O)CCc2ccc(S(=O)(=O)N3CCOCC3)cc2)c1C	15.1µM*	-1.2%	3.3%	-1.0%	6.6%	-2.8%
Cc1nn(-c2ccc(N3CCOCC3)nn2)c(C)c1CCC(=O)Nc1ccccc1	?	.	13.3%	3.0%	11.3%	.
Cc1ccc(C)c(Cn2c(=O)n(Cc3ccccc3)c(=O)c3sc4ccccc4c32)c1	-0.1%	-9.3%	.	.	.	.
Cc1ccc(Nc2nc3ccccc3o2)cc1F	6.01µM*	?	?	5.8µM*	1.58µM*	-15.1%
Cc1nn(S(=O)(=O)c2ccc(C(C)C)cc2)c(C)c1S(=O)(=O)N1CCCCCC1	-18.5%	.	.	.	.	.
O=C(Nc1cccc(/C=C/c2ccccn2)c1)c1ccc(-n2cncn2)c([N+](=O)[O-])c1	23.9µM*	.	-3.2%	-41.7%	17.8%	.
CC(=O)Nc1ccccc1C(=O)C(=O)Nc1ccc(Cl)cc1	-19.0%	22.4µM*	2.24µM*	?	2.51µM*	-1.6%
CC(C)Cn1c(=O)c2sccc2n2c(CCCC(=O)Nc3ccc(Cl)cc3)nnc12	-6.3%	.	.	.	.	.
COc1ccc2nc(Nc3ccccc3)sc2c1	1.51µM*	11.2µM*	3.55µM*	22.3%	1.58µM*	-11.1%
CCOC(=O)CSc1nnc(-c2ccc(Cl)cc2Cl)o1	8.49µM*	-1.1%	0.6%	9.2%	-1.7%	-11.5%
CC(=O)CCSc1ncnc2sc(-c3ccccc3)cc12	0.9%	.	4.8%	-8.2%	9.8%	.
CCc1ccc(NC(=O)Cn2c(=O)n(Cc3ccco3)c(=O)c3cccnc32)cc1	-6.6%	7.5%	.	.	.	.
Cc1ccc(N=CC=C2OC(C)(C)C(C)(C)O2)c(C)c1	7.57µM*	-0.3%	0.0%	1.7%	-2.0%	4.1%

Bioassay records from PubChem BioAssay.
